# The campaign covered roughly 3,300 compounds. About 50 (2%) were called active. Only a sample is shown. Potency and affinity values are given separately. Unmarked numbers belong to inactive results.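 The calls were made as follows: active = concentration giving half-maximal inhibition at or below 20 micromolar; inactive = half-maximal concentration above 20 micromolar, or not dose tested.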
# Experiment: cytotoxicity toward Jurkat T cells, primary screen, cell-based, Jurkat E6.1, NIH starter set (AID 364);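 also: 100% = cells treated with 4 µM doxorubicin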
# Details: Jurkat E6.1 viability, ATP luminescence, 48 h; at 4 µM; hits give high values
row,SMILES,inhibition [%]
1,CCCOc1ccc(N2C(=O)CC(N(CCC)C(=O)CCC(=O)O)C2=O)cc1 (stereo not given),-0.8
2,COc1cccc(/C(O)=C2/C(=O)C(=O)N(CCN(C)C)C2c2ccc(Br)cc2)c1 (stereo not given),-1.9
3,CCOc1ccc(Br)cc1CC(=O)O,13.6
4,O=C(C(c1ccccc1)N1CCOCC1)N1CCOCC1 (stereo not given),-13.4
5,Cc1cc2c(c(=O)n1Cc1ccccn1)C(c1ccc3c(c1)OCO3)C(C#N)=C(N)O2 (stereo not given),-0.2
6,CCCCCOc1ccc(Cl)cc1CN1CCOCC1,-0.4
7,COc1cccc(C2/C(=C(\O)c3ccc(OC)c(OC)c3)C(=O)C(=O)N2c2cc(C)on2)c1 (stereo not given),-14.4
8,Cc1cc(C)nc(N(C#N)S(=O)(=O)c2ccccc2Cl)n1,1
9,COc1ccc(OC)c(NC(=O)CSC2=C(C#N)C(c3ccco3)C3=C(CCCC3=O)N2)c1 (stereo not given),4.8
10,COc1ccc(NC(=O)CSC2=C(C#N)C(c3ccco3)C3=C(CCCC3=O)N2)c(OC)c1 (stereo not given),1.6
11,Cc1c(N2C(=O)SC(CC(=O)O)C2=O)c(=O)n(-c2ccccc2)n1C (stereo not given),-2.7
12,CC(=O)C1(C)OC(N)=C(C#N)C(c2ccccc2)C1(C#N)C#N (stereo not given),5.6
13,COc1ccc(N2C(=O)C3C(C2=O)C2C=CC3C23CC3)c(OC)c1 (stereo not given),0.8
14,COc1ccccc1NC(=O)Nc1nnc(C(C)C)s1,9.4
15,COc1ccc(OC)c(C2=Nn3c(nnc3C3CCCCC3)SC2)c1,5.2
16,c1ccc(-c2nnc3n2N=C(c2ccc4c(c2)OCO4)CS3)nc1,-6.9
17,CC(=O)[C@H]1[C@@H]2C(=O)N(c3cccc(Cl)c3)C(=O)[C@@H]2[C@H]2c3ccccc3C=CN21,-1.9
18,CCOC(=O)CNS(=O)(=O)c1cc(-c2nn(C)c(=O)c3ccccc23)ccc1C,1.1
19,C=C(C)CC1N(c2cccc(OC)c2)C(=O)[C@@H]2C(C(=O)O)[C@H]3C=C[C@@]12O3 (stereo not given in full),5.9
20,CCCCOc1ccc(C(=O)Nc2ccc(N3CCN(C(C)=O)CC3)cc2)cc1,6.7
21,COc1ccc(C(=O)CSC2=C(C#N)C3(CCCCC3)C(C#N)=C(N)N2)cc1,4.2
22,N#CC1=C(N)NC(SCc2ccc(Cl)cc2)=C(C#N)C12CCCCC2,7.9
23,Cc1csc(SCCn2c(Br)nc3c2c(=O)[nH]c(=O)n3C)n1,-4.7
24,N#CC1=C(N)C(C#N)(C#N)[C@H](c2ccncc2)[C@H]2CN(C(=O)OCc3ccccc3)CC=C12,2.4
25,O=C(CSc1nnc(-c2ccco2)c(-c2ccco2)n1)Nc1ccccc1,0.1

row,SMILES,inhibition [%]
1,COCCOC(=O)c1c(C)nc(SCC(=O)Nc2ccc(C)cc2)c(C#N)c1-c1ccco1,13.5
2,C=CCN(C)CCCNC(=O)/C=N/O,2.4
3,CN(CCOC(=O)c1ccc2c(c1)OCCO2)Cc1ccccc1,-9.3
4,O=C(CC(c1ccco1)S(=O)(=O)c1ccccc1)c1ccc(F)cc1 (stereo not given),-1
5,c1cncc(-c2nnc3sc(-c4ccco4)nn23)c1,7.6
6,COc1cc(-c2nn3c(-c4cccnc4)nnc3s2)cc(OC)c1OC,3.2
7,Cc1c(NS(=O)(=O)c2cccc3nsnc23)c(=O)n(-c2ccccc2)n1C,-5.3
8,CCN(CC)CCN1C(=O)C(O)=C(C(C)=O)C1c1ccc(OC)c(OC)c1 (stereo not given),-15.9
9,Cn1c(=O)cc(NCc2ccccc2)[nH]c1=O,-8.6
10,Cc1ccc2cc(CNC(C)(C)C)c(=O)[nH]c2c1,7.6
11,CCc1c(C)c(C#N)c2nc3ccccc3n2c1-n1nc(C)cc1C,-5.3
12,COCc1cc(C)nc(SCC(=O)Nc2ccc(C)c(C)c2)c1C#N,-5.4
13,CCc1nc2c(sc3nc(N4CCOCC4)c4c(c32)CC(C)(C)OC4)c(=O)o1,-2
14,CN(C)CCCN1C(=O)C(=O)/C(=C(/O)c2ccccc2)C1c1ccccn1 (stereo not given),8.4
15,COc1ccc(OC)c(C2=Nn3c(nnc3-c3ccco3)SC2)c1,-10.8
16,CCOc1ccc(-c2nnc3sc(-c4ccccc4OC)nn23)cc1,1.2
17,CCOc1ccc(C2=Nn3c(nnc3-c3cccnc3)SC2)cc1,2.1
18,c1ccc(C2=Nn3c(nnc3-c3ccccn3)SC2)cc1,-9.2
19,COc1ccc(C2=Nn3c(nnc3-c3cccnc3)SC2)cc1OC,-8.2
20,CCOc1ccc(C2=Nn3c(nnc3-c3ccccn3)SC2)cc1,2.6
21,Cc1cccc(-c2nnc3n2N=C(c2ccccc2)CS3)c1,13.9
22,COc1ccc(C2=Nn3c(nnc3-c3ccccn3)SC2)cc1OC,2.3
23,CC1(C)CC(=O)C2=C(C1)N(CC1CCCO1)C(=O)C2(O)C(F)(F)F (stereo not given),7.7
24,COc1ccc(-c2nc3n(n2)C(=O)CC(c2ccco2)S3)cc1 (stereo not given),-1.6
25,Cc1cc(NCC2CCCO2)n2c(nc3ccccc32)c1C#N (stereo not given),15.2
